About 770 (37%) of roughly 2,100 compounds were called active. Some of the results follow. Values without a mark were called inactive.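 How the source made its calls: active means by-eye trace score of 1 for enhancers or -1 for inhibitors, so actives lie on both sides (some results past the limit were not filed as active); inactive means score 0, or 3 fluorescent, or 4 baseline rise.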

Our source for the manual score values is PubChem BioAssay AID623911 (Vanderbilt High Throughput Screening Facility, 2012).

The target in the test is G protein-activated inward rectifier potassium channel 2 (Homo sapiens) + G protein-activated inward rectifier potassium channel 1 (Homo sapiens) (UniProt P48051+P48549). Put plainly: GIRK1/2 thallium flux modulators, retest, confirmation, cell-based, HEK293 rmGlu8/hGIRK1/2, FluoZin-2 (AID 623911). The conditions noted are these: HEK293 rmGlu8/hGIRK1/2, thallium flux FluoZin-2; actives lie on both sides; glutamate co-added at its EC20 level.
Sequence of G protein-activated inward rectifier potassium channel 2 (Homo sapiens) + G protein-activated inward rectifier potassium channel 1 (Homo sapiens) (P48051 whole entry, looked up): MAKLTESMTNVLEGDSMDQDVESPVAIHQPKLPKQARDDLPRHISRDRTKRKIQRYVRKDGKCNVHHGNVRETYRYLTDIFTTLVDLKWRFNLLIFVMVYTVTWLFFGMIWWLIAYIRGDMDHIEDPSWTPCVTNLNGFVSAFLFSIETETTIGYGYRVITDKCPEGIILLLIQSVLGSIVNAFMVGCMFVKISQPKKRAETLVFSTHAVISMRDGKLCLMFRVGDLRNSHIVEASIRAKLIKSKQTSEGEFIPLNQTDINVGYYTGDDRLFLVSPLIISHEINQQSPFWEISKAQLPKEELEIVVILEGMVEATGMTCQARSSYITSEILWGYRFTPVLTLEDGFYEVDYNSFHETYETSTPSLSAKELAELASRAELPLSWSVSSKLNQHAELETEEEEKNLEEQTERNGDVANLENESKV
Sequence of G protein-activated inward rectifier potassium channel 2 (Homo sapiens) + G protein-activated inward rectifier potassium channel 1 (Homo sapiens) (P48549 whole entry, looked up): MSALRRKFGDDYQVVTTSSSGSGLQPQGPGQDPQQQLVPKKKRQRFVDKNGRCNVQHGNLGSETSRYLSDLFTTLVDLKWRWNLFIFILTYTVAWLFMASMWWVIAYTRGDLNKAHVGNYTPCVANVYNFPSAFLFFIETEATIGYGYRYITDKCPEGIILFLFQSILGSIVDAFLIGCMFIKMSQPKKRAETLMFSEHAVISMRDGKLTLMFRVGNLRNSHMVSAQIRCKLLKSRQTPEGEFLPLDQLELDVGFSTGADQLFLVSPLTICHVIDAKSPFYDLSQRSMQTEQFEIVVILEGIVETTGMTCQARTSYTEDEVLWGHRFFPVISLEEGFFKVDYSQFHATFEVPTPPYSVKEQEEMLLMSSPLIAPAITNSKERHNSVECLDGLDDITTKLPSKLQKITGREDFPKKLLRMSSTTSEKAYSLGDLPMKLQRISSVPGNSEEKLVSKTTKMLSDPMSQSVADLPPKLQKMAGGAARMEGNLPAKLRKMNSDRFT
Consider `CCC1(C)Cc2c(sc3c2c(=O)n(C)c2nnc(SCc4ccc5c(c4)OCO5)n32)CO1` (centres undefined), for which the manual score is 0.
The value for `CS(=O)(=O)c1ccc2nc(NC(=O)Nc3ccc(Cl)c(Cl)c3)sc2c1` was 0; that for `O=C(NC(=S)N1CCN(c2ccc(C(F)(F)F)cc2[N+](=O)[O-])CC1)c1cccs1` was 1 (active).
The value for `O=C1/C(=C\c2ccccn2)SC(=S)N1Nc1ncc(C(F)(F)F)cc1Cl` was 0; that for `Cc1cc(NC(=O)c2c(F)cccc2Cl)n(-c2nc3ccccc3[nH]2)n1` was 0; that for `CCC(CC)c1nnc(NC(=O)c2ccc3ccccc3n2)s1` was 0.
Turning to `Cc1cc(C)nc(Sc2ncnc3sc4c(c23)CCC4)n1`, the manual score was 0.
Consider `O=C(O)c1ccccc1C(=O)Nc1ccc(-c2csc(-c3ccccc3)n2)cc1`, for which the manual score is 0.
The same measure for `COC(=O)C1=NN(c2ccccc2)C2C(=O)N(c3ccccc3OC)C(=O)C12` (centres undefined): 0.
The same measure for `CCCCC(=O)N1CCCC(c2nc3c(nnn3Cc3cc(C)ccc3C)c(=O)[nH]2)C1` (centres undefined): 0; for `CCc1ccc(/C=C/C(=O)c2cc(Br)ccc(=O)c2O)cc1`: 1 (active); for `CCOC(=O)C1=C(C)N=C2SCCC(=O)N2C1c1sccc1C` (centres undefined): 0.
The same measure for `CCN(CC)c1ccc2c(c1)OC(N)=C(C#N)C2c1cccnc1` (centres undefined): 3; for `CC(C)OC(=O)/C(=C/c1cccnc1)NC(=O)c1ccccc1`: 0.
`Cc1c(C2Nc3ccccc3NC3=C2C(=O)CC(C)(C)C3)cnn1C` (centres undefined): the manual score was 0.
For `CCCOc1cccc(OCCSc2nc(C)cc(=O)[nH]2)c1`, the manual score is 0.
Take `Cc1ccc(C2CC2C(=O)NNC(=S)Nc2cccc(Cl)c2)cc1` (centres undefined): the manual score is 0.
Turning to `OC(c1ccccc1)C1CN(Cc2ccccc2)CCC1(O)c1ccccc1` (centres undefined), the manual score is -1 (active).
The value for `Cc1ccc(NC(=O)Cc2c(Cl)cccc2Cl)cc1S(=O)(=O)N(C)C` was 1 (active); that for `CN(C)CCNc1nc2c(c(=O)[nH]c(=O)n2C)n1CCCc1ccccc1` was 0; that for `CC(C)C(=O)NC(=S)N(Cc1ccccc1)Cc1ccccc1` was 1 (active).
The value for `COc1cc(/C=C2/C(=O)N=C(N)N2C)cc(OC)c1OC` was 0; that for `O=C(/C=C/c1ccccc1)NC(NC(=S)Nc1cccc(Cl)c1)C(Cl)(Cl)Cl` (centres undefined) was 1 (active).
The value for `Cc1cc(N2C(=O)C(O)=C(C(=O)c3ccc(C)o3)C2c2cccs2)no1` (centres undefined) was 0; that for `CC(C)(C)c1ccc(C(=O)NC(=S)Nn2cnnc2)cc1` was 0; that for `CCOc1ccccc1Nc1nnc(Cc2ccccc2Cl)c(=O)[nH]1` was 1 (active).
In the case of `CN=C1S/C(=C\c2cc(C)n(-c3ccccc3F)c2C)C(=O)N1C`, the manual score was 0.
The value for `Cc1[nH]n(-c2ccc(Cl)cc2)c(=O)c1/C=N/c1nnc(-c2ccccc2)s1` was 1 (active).
The same measure for `CCS(=O)(=O)Nc1ccc(-c2nnc(SCC(=O)c3ccc(NC(C)=O)c(OC)c3)o2)cc1`: 0; for `CCCCn1c(O)c(N=Nc2ccccn2)c2ccccc21`: 0.
The value for `O=C(NC(=S)N1CCCCC1)C12CC3CC(CC(C3)C1)C2` was 0.5.
With `CC1(C)Cc2cccc(OCC(=O)Nc3ccccc3N3CCOCC3)c2O1`, the manual score is -0.5.
As for `COc1ccc(NC(=S)NC(NC(=O)/C=C/c2ccccc2)C(Cl)(Cl)Cl)cc1` (centres undefined), the manual score is 1 (active).
The value for `CCN(CC)CCCN1C(=O)c2oc3ccccc3c(=O)c2C1c1cccs1` (centres undefined) was 1 (active); that for `CCOC(=O)Cc1csc(NC(=S)NC(=O)c2ccccc2)n1` was 1 (active).
The value for `CCC1c2ccc(C)n2CCN1C(=O)Nc1ccccc1C(=O)OC` (centres undefined) was 0; that for `Cc1ccc2cccc(NC(=S)NC(=O)c3ccn(C)n3)c2n1` was 0; that for `Cc1ccc(OCCCC(=O)Nc2nccs2)cc1` was 0.
Take `Cc1cccc(C(=O)NC(=S)Nc2ccccc2C(F)(F)F)c1`: the manual score was 0.
The same measure for `CCCC(c1c(C)n(C)n(-c2ccccc2)c1=O)c1c(C)n(C)n(-c2ccccc2)c1=O`: 0; for `CCN(C(=O)COc1cc(=O)n(CC)c2ccccc12)c1cc(Cl)ccc1OC`: -0.5.
The same measure for `O=C(Nc1ccccc1)c1ccccc1NS(=O)(=O)c1ccc(Cl)s1`: -1 (active); for `Cc1nc2c(-c3ccccc3)c(C)[nH]n2c(=O)c1Cl`: 0.
The value for `Cc1cc(NC(=O)CSc2nc(C3CC3)nc3sc(C)c(C)c23)no1` was 1 (active).
As to `COc1cccc(NC(=O)Cn2nnc(C(=O)Nc3ccccc3)c2N)c1`, the manual score is 1 (active).
On to `O=C(Cc1ccccc1)Nc1nc(-c2cccs2)cs1`, for which the manual score was 0.
For the compound `CCCCn1c(=N)n(CC(O)COc2cccc(C)c2)c2ccccc21` (centres undefined), the manual score was -1 (active).
For `N#CCCN(Cc1ccccc1)C(=S)NC(=O)c1ccccc1`, the manual score was 1 (active).
With `Clc1cccc(-c2ccc(/C=N/n3cnnc3)o2)c1Cl`, the manual score was 0.
The same measure for `CC(C)(C)NC(=O)C(c1ccncc1)N(C(=O)c1csnn1)c1ccccc1` (centres undefined): 0; for `CCCOC(=S)NC(=O)c1sc2ccccc2c1Cl`: 1 (active).
The value for `Cn1cc(S(=O)(=O)Nc2ccc(F)cc2F)c(=O)n(C)c1=O` was 0; that for `O=C1CC(C(=O)Nc2ccc(Br)cc2)C2(CCCC2)O1` (centres undefined) was 1 (active).
The value for `CC(C)n1c(=S)[nH]c2ccccc2c1=O` was 1 (active); that for `O=C(NC(=S)Nc1ccccn1)c1ccco1` was 1 (active); that for `CC1CCCCC1NC(=S)Nc1ccc(SC(F)F)cc1` (centres undefined) was 1 (active).
For `Cc1cc(C)cc(OCC(=O)N2N=C(C(F)(F)F)CC2(O)C(C)(C)C)c1` (centres undefined), the manual score is 0.
As for `COC(=O)c1ccc(NC(=S)NC(=O)c2c(Cl)cnn2C)cc1`, the manual score is 1 (active).
The same measure for `Cc1ccc2nc(NCc3ccccc3)[nH]c2c1`: -1 (active).
With `Oc1ccccc1CNc1ccc(Br)cn1`, the manual score is 0.
Take `O=C(CSc1c[nH]c2ccccc12)NCc1ccc2c(c1)OCO2`: the manual score was -0.5.
The same measure for `CC1(C)Cc2ccccc2C(/C(=N\Nc2cccc(Cl)c2)C(N)=O)=N1`: 0; for `Cc1ccccc1Cn1c(=N)n(CC(O)c2ccco2)c2ccccc21` (centres undefined): -1 (active).
The same measure for `O=C(N/N=C1\CCCc2ccccc21)c1ccc([N+](=O)[O-])cc1`: 0; for `O=C(Nc1ccccc1-c1nnn(CC(=O)N2CCc3ccccc3C2)n1)C1CCC1`: 0; for `Cc1ccc(CNC(=O)Cc2csc(Nc3nc(=S)[nH]c4ccccc34)n2)cc1`: 0.5.
The same measure for `O=[n+]1cc(-c2ccccc2)n([O-])c2c1CCC2`: 0.
Take `CS(=O)(=O)N(CCc1ccccc1)CC(=O)NCc1ccc2c(c1)OCO2`: the manual score is 0.
In the case of `CC(Nc1nc(N2CCCCC2)nc2ccccc12)c1ccccc1` (centres undefined), the manual score is -1 (active).
The value for `Cc1nc(N2CCN(C(=O)COc3ccccc3)CC2)c2c(C)c(C)sc2n1` was -0.5.
The same measure for `Fc1cccc(/C=N/NC(=S)Nc2ccccc2Cl)c1`: 0.5; for `C=CCNC(=O)C1CC(=O)N(c2ccc(OCC(=O)Nc3ccccc3)cc2)C1` (centres undefined): 0.
The value for `CC(=O)Nc1ccc(NC(=O)CSc2nccn2Cc2ccccc2)cc1` was 0.
On to `Cc1ccccc1OCC(=O)NNC(=S)NC(=O)c1ccco1`, for which the manual score is 1 (active).
As for `CCCCCCCCc1nc(=S)[nH][nH]1`, the manual score is 0.5.
The value for `CCOC(=O)CN1NC2(CCC(C(C)(C)C)CC2)NC1=S` (centres undefined) was 0; that for `CCCCCC(=O)NC(=S)NNC(=O)c1ccc([N+](=O)[O-])cc1` was 1 (active).
Consider `COc1ccc(CNc2nc(-c3cccnc3)nn2C(=O)c2ccco2)cc1`, for which the manual score is 0.
Turning to `CCCn1c(=O)c2ccccc2n2c(SCc3nc4ccccc4s3)nnc12`, the manual score was 0.
The same measure for `COc1cccc(NC(=O)Nc2cccs2)c1`: 1 (active); for `CC(C)c1ccc(-c2noc(C3CCCN(S(C)(=O)=O)C3)n2)cc1` (centres undefined): 0.
The value for `COc1cccc(/C=N/n2c(-c3cccs3)n[nH]c2=S)c1` was 1 (active); that for `COC(=O)c1ccc(Cl)c(NC(=O)CN2CCN(C)CC2)c1` was 0.
The same measure for `Oc1[nH]c2c(Cl)cc(Cl)cc2c1N=NC(=S)NCC1CCCO1` (centres undefined): 1 (active); for `CCCn1c(=N)n(CC(O)COc2cccc(C)c2)c2ccccc21` (centres undefined): -1 (active); for `O=C(Nc1ccc(N2CCCCC2)c(Cl)c1)c1ncn[nH]1`: 0.
Take `CCC(/C=N/NC(=O)C1COc2ccccc2O1)CC` (centres undefined): the manual score was 1 (active).
The same measure for `CCSc1nc(-c2ccccc2)c(C#N)c(=O)[nH]1`: 0; for `Nc1nc2n(n1)C(c1cccs1)CC(c1ccc(F)cc1)N2` (centres undefined): 0; for `CCc1nc2cc(Cl)c(Cl)cc2[nH]1`: 1 (active).
Turning to `CCCc1nc2scc(-c3ccccc3)c2c(=O)n1N`, the manual score was 0.
The value for `O=C(NC(=S)Nc1ccc(N2CCCCC2)c(Cl)c1)c1cccs1` was 0.
Turning to `O=C(NC(=S)N(Cc1ccccc1)Cc1ccccc1)c1ccccc1F`, the manual score is 1 (active).
`Cc1ccccc1OCC(=O)Nc1ccccc1N1CCOCC1`: the manual score was -1 (active).
The same measure for `CCOc1ccc(-c2nnc(NC(=O)CCCOc3cccc(C)c3)o2)cc1`: 0; for `COc1ccc(-c2nnc(CSc3nc4ccccc4c(=O)n3C)o2)cc1OC`: -1 (active); for `CCOc1cc(-c2noc(-c3cccnc3)n2)ccc1OC`: 0.
For the compound `Cc1ccc2c(CC(=O)NC3CCCc4ccccc43)coc2c1` (centres undefined), the manual score was 0.
The value for `O=S(=O)(Nc1ccc(S(=O)(=O)Nc2cccc3ccccc23)cc1)c1ccccc1` was 0.
`O=C(Nc1nnc(-c2ccc3c(c2)CCCC3)o1)C1COc2ccccc2O1` (centres undefined): the manual score is 1 (active).
`S=c1[nH]nc(CSCc2ccc(Cl)cc2Cl)n1-c1ccccc1`: the manual score is 0.
The value for `CCOC(=O)C1CCCN(c2ncnc3c2oc2ccccc23)C1` (centres undefined) was -1 (active); that for `CCCCn1nnc(NC(=S)NC(=O)c2ccc(-c3cccc(Cl)c3Cl)o2)n1` was 0.5; that for `COc1cccc2sc(Nc3nnc(-c4cccs4)o3)nc12` was 1 (active).
The same measure for `COc1ccccc1NC(=O)c1cc(C(=O)Nc2ccccc2OC)cc(N2C(=O)CCC2=O)c1`: 0; for `COC(=O)c1ccc(N2C(=O)CC(Sc3n[nH]c(C)n3)C2=O)cc1` (centres undefined): 0.
The same measure for `Cc1ccc(C2CC2C(=O)NNC(=S)Nc2ccc(Cl)cc2)cc1` (centres undefined): 0; for `COC(=O)c1ccc(C(=O)NC(=S)Nc2nc3c(s2)CCCC3)cc1`: 1 (active); for `CCc1cc2c(=O)n(CC)c(SC(C)C(=O)Nc3c(C)n(C)n(-c4ccccc4)c3=O)nc2s1` (centres undefined): 0.
